Bioassay records from PubChem BioAssay.
Only some compounds are listed: those with a hit (about 2.2% of all), similar ones and a draw of the others.
APP transl inh – APP translation inhibition | SH-SY5Y APP 5'UTR-luciferase reporter, luminescence | inhibition, % at 2 µM | 0.82% of 190,000 active;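 active = inhibition above a set limit, derived from the sample mean plus 3 SD, cut at about 45% in these data; inconclusive = one replicate passes the limit while the other fails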
Ba/F3 V617F tox – reduce viability of Ba/F3 cells dependent on JAK2V617F | Ba/F3 EpoR-JAK2V617F viability, ATP luminescence | inhibition, % at 5.6 µM | 1.1% of 220,000 active | AID 1446;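 active = inhibition above the campaign mean plus 3 SD over all tested compounds, cut at about 24% in these data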;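 note: cytokine-independent growth of Ba/F3 cells driven by EpoR plus mutant JAK2; 0% = DMSO-treated cells and 100% = JAK inhibitor I control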
IEC-6 cytotox – IEC-6 cytotoxicity, counter-screen for KLF5 inhibitors. luminescence viability. inhibition, % at 5 µM. 0.78% of 290,000 active; in the data active = inhibition above about 22%;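 note: 0% = plate median of test compound wells and 100% = cytotoxic reference compound wells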
aSyn 5UTR inh – MLPCN primary screen, SNCA 5' untranslated region; alpha-synuclein 5'UTR reporter, inhibitor activity; inhibition, % (tested at 7.5 µM); 0.82% of 300,000 active; in the data active = inhibition above about 60%; inconclusive = no clear call, values can overlap the other calls;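 note: H4 neuroglioblastoma cells stably carrying SNCA 5'UTR luciferase fusion; 0% = DMSO wells and 100% = positive control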
BaF3 tox – counter-screen for JAK2V617F inhibitors: parental Ba/F3 viability inhibitors. CellTiter-Glo ATP luminescence. inhibition, % at 5.6 µM. 1.1% of 220,000 active. AID 1486;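 active = inhibition above a per-campaign cutoff, the mean inhibition of all tested compounds plus 3 SD, cut at about 27% in these data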;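 note: 0% = DMSO wells and 100% = JAK Inhibitor I control wells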
KLF5 inh – suppresses KLF5 promoter-driven expression. inhibition, % at 5 µM. 0.23% of 290,000 active. DLD-1 KLF5 promoter-luciferase reporter, luminescence;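 active = inhibition above a per-plate limit of that plate's mean compound inhibition plus 3 SD, cut at about 60% in these data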;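 note: 0% = DMSO wells and 100% = LY294002 at 200 µM; higher means less KLF5 promoter-driven luciferase light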
Active calls of the source: *; ? = inconclusive; nt = no result shown.

SMILES	APP transl inh	Ba/F3 V617F tox	IEC-6 cytotox	aSyn 5UTR inh	BaF3 tox	KLF5 inh
Cc1nn2c(-c3ccccc3)ccnc2c1Br	nt	nt	10	17	nt	-11
CCn1c(SCc2ccccc2)nnc1-c1cccs1	-12	41*	-11	-13	42*	-11
NS(=O)(=O)c1ccc(NC(=O)COC(=O)C2CC(=O)N(Cc3ccccc3)C2)cc1 (stereo not drawn)	-8	2	1	1	1	-10
CC(=O)Nc1ccc(OCc2cccc3ccccc23)cc1	nt	nt	9	92*	nt	9
COc1ccc(CNc2cc(C)nc3ncnn23)c(OC)c1	-4	6	-2	38	31*	-13
COc1ccc(C2c3ccc4ccccc4c3Oc3ncn(CCN4CCOCC4)c(=N)c32)cc1OC (stereo not drawn)	nt	1	3	105*	-1	-21
CN(C)c1ccc(/C=C/c2cc[n+](C)cc2)cc1	-18	94*	6	-30	71*	-71
Cc1c(Cc2ccccc2)c(=O)oc2cc(O)ccc12	nt	-2	0	-2	2	-15
CSc1ccccc1OCc1cc(C(=O)NCCCn2nc(C)cc2C)no1	nt	nt	1	11	nt	7
CC1CCC(C(C)C)C(OCC(O)C[N+]2(C)CCCCC2)C1 (stereo not drawn)	4	28*	2	11	50*	-33
CC1(C)Cc2c(cnn2-c2ccccc2)C(NC(=O)c2ccc[n+]([O-])c2)C1 (stereo not drawn)	nt	nt	4	13	nt	-17
CCOc1[nH]n(-c2ccc(Cl)cc2)c(=O)c1C=NCc1cccnc1	-32	1	1	6	5	-14
COc1ccc(/C=N/NC(=O)c2ccncc2)cc1COc1ccc(NC(C)=O)cc1	nt	0	-2	80*	1	-15
CCOc1cccc(/C=N/Nc2ccc(S(=O)(=O)N(CC)CC)cn2)c1O	83*	-3	4	88*	2	18
CC1(C)C2CCC1(C)C(OCC[N+](C)(C)CC(=O)OC1CCCCC1)C2 (stereo not drawn)	10	100*	2	4	83*	7
CC(C)(C)c1ccccc1NC(=S)NC1CCCCC1	-23	-4	16	7	40*	-13
COCCn1c(C)cc(C(=O)COC(=O)c2cccc(O)c2)c1C	nt	-4	3	67*	-1	28
CCOC(=O)N1CCN(c2c(NCc3ccc(Cl)cc3)c(=O)c2=O)CC1	36	35*	19	15	69*	40
Clc1ccc(C[n+]2cc(-c3ccccc3)n3c2CCCCC3)c(Cl)c1	-8	86*	12	-18	79*	4
Cc1ccc(NC(=O)C2CCCCC2)c(O)c1	-13	1	2	-8	3	-23
Cc1cc(O)c(C)c(O)c1/C=N/NC(=O)c1cccnc1	nt	nt	13	69*	nt	22
CCN(CC)CCN1C(=O)/C(=C\c2ccc(Cl)c([N+](=O)[O-])c2)SC1=Nc1ccc(OC)cc1	nt	nt	13	74*	nt	13
CC(NC(=O)COC(=O)c1ccc2c(c1)S(=O)(=O)N=C1CCCCCN12)C12CC3CC(CC(C3)C1)C2 (stereo not drawn)	28	-2	-3	68*	3	-32
COc1ccc(CC(=O)Nc2nnc(C(C)(C)C)s2)cc1OC	-12	0	1	-31	7	-41
O=C(c1ccc(-c2cc3ccccc3oc2=O)cc1)N1CCN(c2ccc(Cl)cc2[N+](=O)[O-])CC1	-11	-1	-4	18	3	-3
SMILES	APP transl inh	Ba/F3 V617F tox	IEC-6 cytotox	aSyn 5UTR inh	BaF3 tox	KLF5 inh
CCn1c(CC(=O)Nc2ccc(F)cc2)nnc1SCC(=O)Nc1nncs1	nt	nt	-8	-17	nt	-23
Fc1ccc(NC(=S)NCCc2ccccc2)c(F)c1F	-2	42*	-2	-43	54*	-42
Cn1ncc(Br)c1C(=O)Nc1c(F)c(F)cc(F)c1F	3	-2	0	13	1	-27
CCN(CC)CCn1c(=S)[nH]c2cc(C(=O)N3CC=C(c4ccccc4)CC3)ccc2c1=O	-16	-1	2	15	10	-8
C/C=C(\C)CN1CCC(Oc2cccc(C(=O)NCc3ccccn3)c2)CC1	nt	nt	2	10	nt	-29
Cc1cc(NC(=S)N(CCCN2CCOCC2)Cc2ccco2)ccc1Cl	6	19	-3	-7	14	15
Cc1cc2c(c(SCC(=O)NCc3ccccc3Cl)n1)C(=O)OC2	8	-4	-3	7	2	-6
O=C1N/C(=C\c2nc3ccccc3s2)c2ccccc21	nt	-1	13	39	-1	-80
COc1cccc(CC2(CO)CCN(Cc3cnc(N4CCOCC4)s3)CC2)c1	2	-3	-2	0	2	-21
CCCCOc1ccc(C(=O)N(Cc2ccco2)C2CCS(=O)(=O)C2)cc1 (stereo not drawn)	nt	nt	12	-16	nt	2
Cc1nnn(-c2nonc2N)c1C(=O)N/N=C/c1ccccc1O	64*	0	6	68*	6	-20
COc1ccc(-c2cn(-c3ccc(Br)cc3)c3[n+]2CCS3)cc1	-7	65*	2	5	78*	-14
Cc1cnc(NC(=O)Nc2ccc(Cl)cc2)s1	28	92*	29*	-187	72*	-127
CC(C)C(=O)N1CCN(c2ccc(NC(=O)c3ccc(Br)o3)cc2)CC1	-17	-2	0	-14	2	-33
CC(C)N(C(=O)Cn1cc(SCC(N)=O)c2ccccc21)C(C)C	-12	2	2	15	9	-18
CC1CCCCN1S(=O)(=O)c1ccc(S(=O)(=O)N(Cc2ccccc2)Cc2ccco2)cc1 (stereo not drawn)	58*	-3	2	16	4	-12
CCc1nnc(NC(=O)c2csc3c2CCC(C)C3)s1 (stereo not drawn)	-145	-2	0	-67	2	-1
Cc1nn(Cc2ccccc2Cl)c2sc(C(=O)NC(C)(C)C)cc12	-20	-2	2	57	3	6
Cc1nn(C)c(C)c1/C=C(/C(=O)C(C)(C)C)n1cncn1	nt	-7	-4	89*	-4	-6
Cc1ccc(C(c2cc(Cl)c3cccnc3c2O)N2CCN(C)CC2)cc1 (stereo not drawn)	nt	nt	1	66*	nt	27
O=[N+]([O-])c1ccc(Nc2nc(N/N=C/c3cccc(F)c3)nc(N3CCCC3)n2)cc1	25	-3	-5	-28	8	-3
Cc1cc(S(=O)(=O)N2CCN=C2c2ccccc2)ccc1F	-7	1	1	35	3	-35
CSCCC(NC(=O)COc1ccccc1)C(=O)N1CCN(c2ccccc2O)CC1 (stereo not drawn)	nt	nt	nt	1	nt	nt
O=C(c1nn2c(C(F)(F)F)cc(-c3cccs3)nc2c1Br)N1CCCc2ccccc21	-12	1	0	82*	7	-16
CCC(=O)NC1CCN(C(=S)NC)CC1	6	-6	-12	-1	62*	1
CC(=C/c1ccccc1)/C=N/NC(=O)c1ccc2nc[nH]c2c1	18	0	-1	-56	9	-17
Cc1cc(CN2C(=O)c3ccccc3C2=O)no1	4	3	2	12	2	-17
O=C(O)CSc1ncnc2sc3c(c12)CCCC3	-13	-1	2	-8	90*	-20
